The nature of assay [1]: A CellTox Green Cytotoxicity Assay to monitor cytotoxicity in HepG2 cells - 32 hour (AID 1224883). Also: nearly all actives have a fitted effect of over 50% in size. Also: potency is read from the fitted curve at half-maximal effect. An outline of the steps: (§1)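 HepG2 cells were seeded together with the CellTox Green dye at 600 cells/well, left 5 h at 37 C/5% CO2, then given compounds in DMSO. Fluorescence from dye bound to dead-cell DNA was read repeatedly over 40 h of treatment at 37 C.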
A short description of assay [2]: A CellTox Green Cytotoxicity Assay to monitor cytotoxicity in HEK293 cells - 8 hour (AID 1224884). Also: nearly all actives have a fitted effect of over 35% in size. Also: potency is read from the fitted curve at half-maximal effect. The essentials: (§2)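 HEK293 cells premixed with CellTox Green dye were seeded at 600 cells/well and left 5 h at 37 C/5% CO2 before pin transfer of 23 nL compound in DMSO. Fluorescence from dye bound to dead-cell DNA was read during 40 h treatment.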
Assay [3] is described as follows: qHTS RealTime-Glo MT Cell Viability Assay in HepG2 cells - 16 hour (AID 1224885). Also: nearly all actives have a fitted effect of over 50% in size. Also: potency is read from the fitted curve at half-maximal effect. The essentials: (§3)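 HepG2 cells (600/well) were dispensed with RealTime-Glo reagents, incubated 5 h at 37 °C, then treated with compounds in DMSO for up to 40 h. Nonlytic NanoLuc luminescence reflecting viable cells was read at each stated time point.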
A general note: qHTS replaces the single test concentration by a dilution series.

Assay [4] in a line: qHTS RealTime-Glo MT Cell Viability Assay in HEK293 cells - 24 hour (AID 1224886). Also: nearly all actives have a fitted effect of over 50% in size. Also: potency is read from the fitted curve at half-maximal effect. As to activity change, negative = cytotoxicity: top concentration of the series differs between compounds. The essentials:
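HEK293 cells seeded with NanoLuc/prosubstrate reagent, rested 5 h at 37 C, then dosed and kept at 37 C up to 40 h. Nonlytic real-time luminescence from viable cells read at 0, 8, 16, 24, 32 and 40 h.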

Assay [5] is described as follows: qHTS RealTime-Glo MT Cell Viability Assay in HEK293 cells - 8 hour (AID 1224887). Also: nearly all actives have a fitted effect of over 50% in size. Also: potency is read from the fitted curve at half-maximal effect. As to activity change, negative = cytotoxicity: top concentration of the series differs between compounds. An outline of the steps: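 HEK293 cells mixed with RealTime-Glo reagents (NanoLuc plus cell-permeant prosubstrate) at 600 cells/well, preincubated 5 h at 37 C/5% CO2, then given 23 nL compound in DMSO. Nonlytic luminescence from viable cells was read at 0, 8, 16, 24, 32 and 40 h.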

Assay [6] in a line: A CellTox Green Cytotoxicity Assay to monitor cytotoxicity in HEK293 cells - 16 hour (AID 1224888). Also: nearly all actives have a fitted effect of over 35% in size. Also: potency is read from the fitted curve at half-maximal effect. An outline of the steps: as §2
A short description of assay [7]: qHTS RealTime-Glo MT Cell Viability Assay in HepG2 cells - 0 hour (AID 1224889). Also: nearly all actives have a fitted effect of over 50% in size. The essentials:
as §3

The nature of assay [8]: A CellTox Green Cytotoxicity Assay to monitor cytotoxicity in HepG2 cells - 8 hour (AID 1224890). Also: nearly all actives have a fitted effect of over 45% in size. Also: potency is read from the fitted curve at half-maximal effect. The essentials:
as §1

Assay [9] can be described thus: qHTS assay to identify small molecule antagonists of the estrogen receptor alpha (ER-alpha) signaling pathway using the BG1 cell line in the presence of 0.1 nM 17-beta-estradiol - cell viability counter screen (AID 1259241). Also: nearly all actives have a fitted effect of over 40% in size. Also: potency is read from the fitted curve at half-maximal effect. An outline of the steps:
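The cell line endogenously expresses full-length ER-alpha and carries four EREs driving luciferase. Cells are cultured 5 days hormone-free, treated 22 hr with compounds and 0.1 nM estradiol, then viability is read by fluorescence.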

The nature of assay [10]: qHTS assay to identify small molecule antagonists of the androgen receptor (AR) signaling pathway using the MDA cell line in the presence of 0.5 nM R1881 - cell viability counter screen (AID 1259242). Also: nearly all actives have a fitted effect of over 45% in size. Also: potency is read from the fitted curve at half-maximal effect. An outline of the steps: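 MDA-kb2 cells (human breast carcinoma, stably carrying MMTV-luciferase reporter) were exposed to compounds with 0.5 nM R1881 (final) for 16 hr at 37C, 0% CO2; viability then read as live-cell protease fluorescence (CellTiter-Fluor, 30 min) in the same wells.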

Results filed as inconclusive are left out. Values without a mark were called inactive. The source made the active and inactive calls. Calls follow the shape of the dose curve; as a rule, active = well fitted curve in the direction sought with a large enough effect in the repeat runs; inconclusive = weak or mixed curves; inactive = no such curve, though single readings can be large; an effect the other way counts as inactive or inconclusive.
% is scaled to controls: 0 for no effect and ±100 for the full control effect.

On to `CCCCN(CCCC)C(=S)[S-].CCCCN(CCCC)C(=S)[S-].[Zn+2]`, for which the Potency in assay [1] was 21.9 µM (active); in assay [3] it was 34.7 µM (active); in assay [4], 11 µM (active); in [5], 15.5 µM (active); in [9], 17.2 µM (active). Further, the Potency result in assay [2], in assay [6], in assay [7] and in assay [8] was “inactive” each time.
Consider `C[CH2][Hg][N]1C(=O)C2C(C1=O)C1(Cl)C(Cl)=C(Cl)C2(Cl)C1(Cl)Cl` (stereo unspecified), for which the Potency is 8.27 µM (active) in assay [1]; 4.65 µM (active) in [2]; 6.57 µM (active) in assay [3]; 2.33 µM (active) in assay [4]; 3.69 µM (active) in assay [5]; 4.65 µM (active) in [6]. Further, the Potency in [8] is 8.27 µM (active); in assay [9], 13 µM (active). The activity change, negative = cytotoxicity in assay [7] is -6.6% [at 15.8 µM].
Regarding `COCC(=O)N(c1c(C)cccc1C)[C@H](C)C(=O)OC`, the Potency result in [1], in assay [2], in assay [3], in assay [4], in assay [5] and in assay [6] was “inactive” in each case. Besides, the Potency entry in [7], in assay [8] and in assay [9] was “inactive” throughout.
`O=[N+]([O-])c1cc(Cl)ccc1Cl`: the Potency result in assay [1], in assay [2], in assay [3], in assay [4], in assay [5] and in [6] was “inactive” throughout. The Potency result in assay [7], in assay [8], in assay [9] and in assay [10] was “inactive” throughout.
`c1ccc2cc3c(cc2c1)-c1cccc2cccc-3c12`: the Potency result in assay [1], in assay [2], in assay [3], in assay [4], in assay [5] and in [6] was “inactive” in each case. Besides, the Potency result in [7] and in assay [8] was “inactive” throughout.
As to `CC(C)[C@H](C(=O)OC(C#N)c1cccc(Oc2ccccc2)c1)c1ccc(OC(F)F)cc1` (stereo partly specified), the Potency result in assay [1], in [2], in assay [3], in assay [4], in [5] and in [6] was “inactive” throughout. The Potency result in assay [7], in assay [8], in [9] and in [10] was “inactive” in each case.
On to `C[C@H]1CC[C@@H]2[C@@H](C)[C@H]3[C@H](C[C@H]4[C@@H]5CC=C6CC(O[C@@H]7O[C@H](CO)[C@H](O)[C@H](O[C@@H]8O[C@H](CO)[C@@H](O)[C@H](O)[C@H]8O)[C@H]7O[C@H]7O[C@@H](C)[C@H](O)[C@@H](O)[C@H]7O)CC[C@]6(C)[C@H]5CC[C@]34C)N2C1` (stereo partly specified), for which the Potency is 22.6 µM (active) in assay [1]; 12.7 µM (active) in assay [2]; 50.6 µM (active) in assay [3]; 12.7 µM (active) in assay [4]; 8.99 µM (active) in assay [5]; 7.14 µM (active) in [6]. Further, the Potency was 25.3 µM (active) in [8] and 25.1 µM (active) in assay [10]. Moreover, the Potency entry in [7] and in [9] was “inactive” throughout.
Turning to `N#CNC#N`, the Potency result in assay [1], in assay [2], in assay [3], in [4], in [5] and in [6] was “inactive” throughout. Besides, the Potency result in [7], in [8] and in assay [9] was “inactive” each time.
Take `CCOC(=O)OC1=C(c2cc(C)ccc2C)C(=O)NC12CCC(OC)CC2` (stereo unspecified): the Potency entry in [1], in assay [2], in assay [3], in assay [4], in [5] and in assay [6] was “inactive” throughout. Also, the Potency entry in [7], in assay [8] and in assay [9] was “inactive” throughout.
Regarding `C=COCCCl`, the Potency entry in assay [1], in assay [2], in assay [3], in assay [4], in assay [5] and in [6] was “inactive” throughout. The Potency entry in [7], in assay [8], in [9] and in assay [10] was “inactive” each time.
In the case of `ClC1=C(Cl)[C@]2(Cl)[C@@H]3[C@@H](Cl)[C@@H](Cl)C[C@@H]3[C@@]1(Cl)C2(Cl)Cl`, the Potency entry in assay [1], in [2], in assay [3], in [4], in assay [5] and in assay [6] was “inactive” each time. In addition, the Potency result in [7], in assay [8], in assay [9] and in assay [10] was “inactive” throughout.
On to `C=CC(=O)N(C)C`, for which the Potency result in assay [1], in assay [2], in assay [3], in assay [4], in assay [5] and in [6] was “inactive” in each case. The Potency result in assay [7], in assay [8] and in [9] was “inactive” each time.
In the case of `N#Cc1ccccc1N`, the Potency result in [1], in assay [2], in assay [3], in [4], in assay [5] and in assay [6] was “inactive” throughout. In addition, the Potency result in assay [7], in [8] and in assay [9] was “inactive” throughout.
Consider `ClC1=C(Cl)[C@]2(Cl)[C@@H]3[C@@H]4C[C@@H]([C@H]5O[C@@H]45)[C@@H]3[C@@]1(Cl)C2(Cl)Cl`, for which the Potency in [1] is 54.9 µM (active); in assay [2], 27.5 µM (active); in [3], 43.6 µM (active); in [4] it was 21.9 µM (active); in [5], 38.9 µM (active); in assay [6] it was 49 µM (active). Moreover, the Potency in assay [8] was 49 µM (active). Moreover, the Potency result in assay [7] and in assay [9] was “inactive” each time.
For `CCc1ccccc1C`, the Potency result in [1], in [2], in assay [3], in [4], in assay [5] and in assay [6] was “inactive” each time. In addition, the Potency result in assay [7], in assay [8] and in assay [9] was “inactive” in each case.
For `CC(C)CCCCCOC(=O)c1ccccc1C(=O)OCCCCCC(C)C`, the Potency entry in [1], in assay [2], in assay [3], in [4], in [5] and in [6] was “inactive” in each case. The Potency result in [7], in assay [8], in assay [9] and in [10] was “inactive” throughout.
As to `Cc1ccc(C(=O)Cl)cc1`, the Potency entry in assay [1], in [2], in assay [3], in [4], in [5] and in assay [6] was “inactive” each time. In addition, the Potency entry in assay [7], in [8], in assay [9] and in [10] was “inactive” throughout.
In the case of `CN(C)CCc1c[nH]c2ccc(O)cc12`, the Potency entry in assay [1], in assay [2], in assay [3], in assay [4], in assay [5] and in assay [6] was “inactive” throughout. The Potency result in [7], in [8] and in assay [9] was “inactive” in each case.
In the case of `COP(N)(=S)OC`, the Potency entry in assay [1], in [2], in assay [3], in assay [4], in assay [5] and in assay [6] was “inactive” in each case. Further, the Potency result in assay [7], in assay [8], in assay [9] and in assay [10] was “inactive” each time.
With `CCCCCCCCCCCCCCCCCCn1cc[n+](C)c1`, the Potency in assay [1] is 19.4 µM (active); in assay [2], 24.4 µM (active); in assay [3], 43.4 µM (active); in [4], 15.4 µM (active); in assay [6] it was 27.4 µM (active); in assay [8], 38.7 µM (active). Moreover, the Potency entry in assay [5] and in assay [7] was “inactive” in each case.
For `SCc1ccco1`, the Potency entry in [1], in assay [2], in assay [3], in [4], in assay [5] and in assay [6] was “inactive” in each case. For the same compound, the Potency entry in [7], in assay [8], in assay [9] and in [10] was “inactive” throughout.

For the origin of these results see PubChem BioAssay (Tox21).
